Bioassay records from PubChem.
Most compounds without a hit are left out; they make up all but 1.2% or so of the library.
RGS4-Gao reg: human RGS4-Galphao interaction regulation. P09471. Multiplexed bead flow cytometry, RGS4-Galphao binding; actives lie on both sides. binding response (% of control), % at 10 µM. 220,000 compounds, 0.33% hits. AID 1415; in the data active means binding response below about 49% or above about 150%; inactive means in between;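 further: fluorescent Galphao activated with aluminum fluoride binding bead-coupled RGS4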
Target sequence (P09471 whole entry, looked up): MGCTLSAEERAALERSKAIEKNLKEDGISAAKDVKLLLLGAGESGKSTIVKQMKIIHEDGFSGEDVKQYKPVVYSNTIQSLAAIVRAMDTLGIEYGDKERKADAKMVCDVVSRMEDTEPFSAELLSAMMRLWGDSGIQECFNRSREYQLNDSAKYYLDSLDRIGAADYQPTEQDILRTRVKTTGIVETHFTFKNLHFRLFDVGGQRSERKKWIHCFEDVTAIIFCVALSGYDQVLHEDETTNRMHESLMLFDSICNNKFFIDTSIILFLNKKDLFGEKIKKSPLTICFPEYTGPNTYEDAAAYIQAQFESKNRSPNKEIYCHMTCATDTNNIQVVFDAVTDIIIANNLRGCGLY
RGS8-Gao reg: human RGS8-Galphao interaction regulation; P09471; multiplexed bead flow cytometry, RGS8-Galphao binding; actives lie on both sides; response (percent of control binding), % at 10 µM; 220,000 compounds, 0.34% hits; AID 1423; in the data active means response below about 60% or above about 140%; inactive means in between;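 further: Galphao activated as the GDP aluminium fluoride complex binding bead-coupled RGS8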
RGS16-Gao: modulates binding between human RGS16 and Galphao; O15492+P09471; 220,000 compounds, 0.38% hits; binding response (% of control), % at 10 µM; bead-based flow cytometry RGS16-Galphao binding, fluorescence; actives lie on both sides;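 further: Galphao activated by GDP with aluminum fluoride before binding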
Avidin fluor: avidin bead compound fluorescence profile | Avidin beads, compound fluorescence 488/530 nm, flow cytometry; stronger effect = higher value | fluorescence (KMESF) at 10 µM | 220,000 compounds, 0.38% hits; in the data active means fluorescence above about 47
RGS7-Gao: human RGS7-Galphao interaction regulation; P09471; 220,000 compounds, 0.35% hits; binding response (% of control), % at 10 µM; Multiplexed bead flow cytometry, RGS7-Galphao binding; actives lie on both sides; in the data active means binding response below about 49% or above about 150%; inconclusive means no clear call, values can overlap the other calls; inactive means in between;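 further: fluorescent Galphao held in activated GDP-AlF4 state binding bead-coupled RGS7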
GSH bead fluor: GSH bead compound fluorescence profile; GSH beads flow cytometry, compound fluorescence 488/530 nm; stronger effect = higher value; fluorescence (KMESF) at 10 µM; 190,000 compounds, 0.25% hits; in the data active means fluorescence above about 89;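 further: glutathione beads carrying GST-tagged Bcl family fusion proteins plus one bare bead set; values are compound well signal with DMSO vehicle wells as background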
RGS4-Gao HTS: regulators of human RGS4-Galphao interaction. shares compounds with RGS16-Gao. multiplexed bead flow cytometry, RGS–Galpha-o binding. RGS4–Galpha-o binding response, % at 10 µM. 1,600 compounds, 99% hits. AID 1504;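 further: fluorescently labeled Galpha-o bound to GDP with aluminium fluoride binding biotinylated RGS beads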
Avidin counter: interferes with biotinylated probe binding to avidin beads; shares compounds with RGS16-Gao; streptavidin beads, fluorescein-biotin binding, flow cytometry; inhibition, % at 10 µM; 1,700 tested, under 10 active; AID 1783;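 active means inhibition above 50%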;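 further: median green fluorescence of gated singlet beads compared with DMSO control wells; 0% = DMSO wells and 100% = complete loss of bead fluorescence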
RGS8-Gao confirm: confirmation of regulators of human RGS8-Galphao interaction. binding response (% of control), % at 10 µM. bead-based flow cytometry RGS8-Galphao binding, fluorescence; actives lie on both sides. AID 1836. 1,700 compounds, 3% hits. shares compounds with RGS16-Gao; in the data active means binding response below about 72% or above about 130%; inactive means in between;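 further: Galphao activated as GDP AlF4 complex before binding bead RGS8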
RGS7-Gao confirm: RGS7-Galphao interaction regulation, single point confirmation; 1,700 compounds, 7.8% hits; response (percent of control binding), % at 10 µM; shares compounds with RGS16-Gao; bead-based flow cytometry RGS7-Galphao binding; actives lie on both sides; AID 1837; in the data active means response below about 75% or above about 130%; inactive means in between;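 further: fluorescent Galphao activated with GDP and aluminum fluoride binding bead-coupled RGS7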
RGS16-Gao single: RGS16-Galphao interaction regulation, single point confirmation | shares compounds with RGS16-Gao | bead-based flow cytometry, RGS16-Galphao binding; actives lie on both sides | response (% of control binding), % at 10 µM | 1,700 compounds, 4% hits | AID 1838; in the data active means response below about 74% or above about 130%; inactive means in between;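 further: Galphao activated as the GDP aluminium fluoride complex binding bead-coupled RGS16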
RGS4-Gao confirm: RGS4-Galphao interaction regulation, single point confirmation; shares compounds with RGS16-Gao; RGS4-Galphao binding, multiplexed bead flow cytometry; actives lie on both sides; binding response (% of control), % at 10 µM; 1,700 compounds, 4% hits; in the data active means binding response below about 74% or above about 130%; inactive means in between
RGS19-Gao single: RGS19-Galphao interaction regulation, single point confirmation; shares compounds with RGS16-Gao; bead-based flow cytometry RGS19-Galphao binding; actives lie on both sides; response (percent of control binding), % at 10 µM; 1,700 compounds, 5% hits; in the data active means response below about 50% or above about 160%; inactive means in between;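 further: 100% = no compound control and 0% = blank background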
Target sequence (P09471 whole entry, looked up): as above
Target sequence (P49795 whole entry, looked up): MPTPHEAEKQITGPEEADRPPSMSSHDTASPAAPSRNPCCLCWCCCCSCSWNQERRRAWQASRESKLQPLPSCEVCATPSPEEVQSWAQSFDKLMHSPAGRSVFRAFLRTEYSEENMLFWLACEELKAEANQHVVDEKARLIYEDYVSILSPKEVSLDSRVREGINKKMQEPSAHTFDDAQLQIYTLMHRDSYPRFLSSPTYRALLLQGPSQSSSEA
Numbers without * were called inactive; [ ] = remark or other dose. Unless noted, how the calls were made is not given here.

Results for Nc1nc(SCC(=O)N2CCOCC2)n[nH]1 ?
RGS4-Gao reg: 129; RGS8-Gao reg: 104; RGS16-Gao: 127; Avidin fluor: 46; RGS7-Gao: 189*[activator]; GSH bead fluor: 15; RGS4-Gao HTS: 129*; Avidin counter: 0; RGS8-Gao confirm: 106; RGS7-Gao confirm: 112; RGS16-Gao single: 111; RGS4-Gao confirm: 111; RGS19-Gao single: 103

What do the screens show for `CN(C)CCNc1oc(-c2cccc(Cl)c2)nc1C#N`?
RGS4-Gao reg: 0.2*; RGS8-Gao reg: 31*; RGS16-Gao: 5.0*; Avidin fluor: 5; RGS7-Gao: 12*; GSH bead fluor: 11; Avidin counter: -1; RGS8-Gao confirm: 98; RGS7-Gao confirm: 98; RGS16-Gao single: 99; RGS4-Gao confirm: 99; RGS19-Gao single: 105

Results for OC12CCCCC1C(c1ccc3c(c1)OCO3)N(Cc1ccccc1F)CC2 (stereo unspecified) ?
RGS4-Gao reg: 113; RGS8-Gao reg: 101; RGS16-Gao: 106; Avidin fluor: 130*; RGS7-Gao: 158*[activator]; GSH bead fluor: 10; RGS4-Gao HTS: 113*; Avidin counter: 1; RGS8-Gao confirm: 98; RGS7-Gao confirm: 102; RGS16-Gao single: 97; RGS4-Gao confirm: 101; RGS19-Gao single: 96

What do the screens show for `CC(C)(C)c1ccc(-c2nnc(SCCN3C(=O)c4ccccc4C3=O)o2)cc1`?
RGS4-Gao reg: 103; RGS8-Gao reg: 104; RGS16-Gao: 107; Avidin fluor: 8; RGS7-Gao: 103; GSH bead fluor: 10

Results for O=C(NC(=S)Nc1ccc(N2CCOCC2)cc1)c1ccc2c(c1)OCCO2 ?
RGS4-Gao reg: 97; RGS8-Gao reg: 99; RGS16-Gao: 98; Avidin fluor: 2; RGS7-Gao: 98; GSH bead fluor: 7

Results for CN(C)NC(=S)NC1(C)CCS(=O)(=O)C1 (stereo unspecified) ?
RGS4-Gao reg: 53; RGS8-Gao reg: 77; RGS16-Gao: 63; Avidin fluor: 2; RGS7-Gao: inconclusive

How did COc1ccccc1NC(=O)CCN1CCN(Cc2ccccc2)CC1 do in these assays?
RGS4-Gao reg: 102; RGS8-Gao reg: 103; RGS16-Gao: 102; Avidin fluor: 7; RGS7-Gao: 100; GSH bead fluor: 14

Results for O=C1C2C3c4ccccc4C(c4ccccc43)C2C(=O)N1c1cccnc1 (stereo unspecified) ?
RGS4-Gao reg: 88; RGS8-Gao reg: 73; RGS16-Gao: 24*; Avidin fluor: 7; RGS7-Gao: 86; GSH bead fluor: 11; RGS4-Gao HTS: 88*; Avidin counter: 0; RGS8-Gao confirm: 100; RGS7-Gao confirm: 102; RGS16-Gao single: 102; RGS4-Gao confirm: 102; RGS19-Gao single: 97

Results for COc1ccc(CCNC(=O)/C(=C/c2cccnc2)NC(=O)c2ccccc2)cc1 ?
RGS4-Gao reg: 110; RGS8-Gao reg: 127; RGS16-Gao: 226*[activator]; Avidin fluor: 14; RGS7-Gao: 108; GSH bead fluor: 13; RGS4-Gao HTS: 110*; Avidin counter: -2; RGS8-Gao confirm: 103; RGS7-Gao confirm: 107; RGS16-Gao single: 104; RGS4-Gao confirm: 103; RGS19-Gao single: 92

What do the screens show for `CCN1CCN(Cc2c(O)ccc3c2O/C(=C\C=C\c2ccccc2)C3=O)CC1`?
RGS4-Gao reg: 106; RGS8-Gao reg: 117; RGS16-Gao: 187*[activator]; Avidin fluor: 17; RGS7-Gao: 103; GSH bead fluor: 11; RGS4-Gao HTS: 106*; Avidin counter: -1; RGS8-Gao confirm: 100; RGS7-Gao confirm: 101; RGS16-Gao single: 99; RGS4-Gao confirm: 101; RGS19-Gao single: 100

How did CCN(CC)CCC(=O)Nc1cccc2c1C(=O)c1ccccc1C2=O do in these assays?
RGS4-Gao reg: 97; RGS8-Gao reg: 99; RGS16-Gao: 96; Avidin fluor: 5; RGS7-Gao: inconclusive

What do the screens show for `CN(c1ccccc1)c1nc2ccsc2c(=O)s1`?
RGS4-Gao reg: 127; RGS8-Gao reg: 97; RGS16-Gao: 113; Avidin fluor: 169*; RGS7-Gao: 247*[activator]; GSH bead fluor: 32; RGS4-Gao HTS: 127*; Avidin counter: -2; RGS8-Gao confirm: 100; RGS7-Gao confirm: 102; RGS16-Gao single: 100; RGS4-Gao confirm: 99; RGS19-Gao single: 99

What do the screens show for `Cc1ccc(CNC(=O)Cn2cccc2C(=O)c2ccccc2)cc1`?
RGS4-Gao reg: 102; RGS7-Gao: 119; GSH bead fluor: 42; Avidin counter: -2; RGS8-Gao confirm: 101; RGS7-Gao confirm: 94; RGS16-Gao single: 100; RGS4-Gao confirm: 100; RGS19-Gao single: 93

What do the screens show for `CCC(Oc1ccccc1)C(=O)N(Cc1ccccc1)c1ccccn1` (stereo unspecified)?
RGS4-Gao reg: 93; RGS8-Gao reg: 97; RGS16-Gao: 100; Avidin fluor: 10; RGS7-Gao: 90; GSH bead fluor: 24

How did Cc1oc(S(=O)(=O)N2CCCCC2)cc1NC(=O)Nc1ccc(Cl)cc1 do in these assays?
RGS4-Gao reg: 98; RGS8-Gao reg: 102; RGS16-Gao: 95; Avidin fluor: 5; RGS7-Gao: inconclusive

How did CSc1ccc(-c2nc(O)c3cnccn23)cc1 do in these assays?
RGS4-Gao reg: 97; RGS8-Gao reg: 100; RGS16-Gao: 107; Avidin fluor: 6; RGS7-Gao: 100; GSH bead fluor: 19

Results for N/C(=N\OC(=O)C1CC1)c1ccc([N+](=O)[O-])s1 ?
RGS4-Gao reg: 99; RGS8-Gao reg: 97; RGS16-Gao: 94; Avidin fluor: 3; RGS7-Gao: inconclusive

Results for COc1ccc(Cc2nc(-c3ccc(Cl)cc3)no2)cc1 ?
RGS4-Gao reg: 102; RGS8-Gao reg: 102; RGS16-Gao: 103; Avidin fluor: 12; RGS7-Gao: 99; GSH bead fluor: 33
